HEK cytotox: HEK 293 cell cytotoxicity | HEK 293 viability, ATP luminescence (CellTiter-Glo), 48-72 h | Potency, µM (doses to about 115 µM), hits mostly inhibitors | 94,000 compounds, 6.6% hits; also: nearly all actives have a fitted effect of over 60% in size
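qHTS cytotoxicity; HEK 293, 250 cells/well; compound pinned; 48 or 72 hr, 37 degree Celsius, 5% CO2, 95% humidity; CellTiter-Glo, 10 min RT; luminescence (ATP).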
3T3 cytotox: NIH 3T3 cell cytotoxicity | NIH 3T3 viability, CellTiter-Glo ATP luminescence, 48-72 h | Potency, µM (top dose mostly 96.7 µM), actives largely listed as inhibitors | 94,000 compounds, 4.3% hits | AID 1345082; also: nearly all actives have a fitted effect of over 55% in size
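Viability of NIH 3T3 cells after 48 or 72 hr compound treatment at 37 °C was assessed by CellTiter-Glo, with luminescence imaged following a 10 min room-temperature step.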
FLuc inh: blocks purified firefly luciferase enzyme activity; AID 1347043; purified P. pyralis luciferase, luminescence, biochemical; Potency, µM (series often up to 115 µM), actives largely listed as inhibitors; 76,000 compounds, 2.5% hits; P08659; also: nearly all actives have a fitted effect of over 65% in size
Target sequence (P08659 whole entry, looked up): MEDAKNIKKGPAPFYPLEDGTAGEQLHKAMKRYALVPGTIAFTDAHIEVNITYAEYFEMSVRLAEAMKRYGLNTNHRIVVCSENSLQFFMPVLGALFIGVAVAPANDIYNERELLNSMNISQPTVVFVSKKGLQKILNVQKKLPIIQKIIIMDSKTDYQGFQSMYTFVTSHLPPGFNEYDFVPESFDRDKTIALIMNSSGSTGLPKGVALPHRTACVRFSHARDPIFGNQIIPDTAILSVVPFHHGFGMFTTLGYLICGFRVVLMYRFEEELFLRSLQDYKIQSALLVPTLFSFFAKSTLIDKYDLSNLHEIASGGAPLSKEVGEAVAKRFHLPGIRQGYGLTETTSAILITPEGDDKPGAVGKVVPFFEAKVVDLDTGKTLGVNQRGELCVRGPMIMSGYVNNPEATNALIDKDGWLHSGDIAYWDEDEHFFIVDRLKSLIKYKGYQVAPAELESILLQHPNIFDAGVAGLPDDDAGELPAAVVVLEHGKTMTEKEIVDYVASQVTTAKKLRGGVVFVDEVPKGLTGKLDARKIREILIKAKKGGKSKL
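FLuc 10nM, D-luciferin 10uM, ATP 10uM, Mg acetate 10mM, Tris acetate pH 7.5, Tween/BSA; cpd qHTS; enzyme added last; CCD luminescence.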
hNpr1 antagonist: antagonists of human natriuretic peptide receptor Npr1; P16066; HEK293 hNpr1 GloSensor cGMP, ANP-stimulated luminescence; Potency, µM (highest dose often 46.3 µM), most hits filed as inhibitors; 76,000 compounds, 1.6% hits; calls by dose curve; also: nearly all actives have a fitted effect of over 60% in size
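Compound pre-incubated 30 min at room temperature on GloSensor-loaded HEK293 cells stably carrying hNpr1 and the pGS-40F cGMP biosensor. Stimulation uses hNppA at 0.1 nM final; luminescence is taken at baseline and 20 min post-agonist.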
Large screens that a line does not name were inactive; ! = not active in a repeat. Sampled rows, rich in hits. Any-hit rate of the full collection: about 11%. Unless noted, calls follow the shape of the dose curve; as a rule, active = well fitted curve in the direction sought with a large enough effect; inconclusive = small, poorly fitted or top-dose-only effect, or another doubt; inactive = no such curve, though single readings can be large; an effect the other way counts as inactive or inconclusive.

COc1ccc2nc([C@H]3CCN(Cc4ccncc4)C3)[nH]c2c1	none
Cc1noc(C)c1-c1cc(-c2ccccc2C(F)(F)F)cn2cncc12	HEK cytotox 71µM, 3T3 cytotox inconclusive
CN(C)C[C@@H]1CN(Cc2ccccc2)C[C@H]1NC(=O)c1cn(C)cn1	none
Cc1nn2c(c1-c1cccnc1N1CCOCC1)N(C(=O)COc1ccccc1)CCC2	3T3 cytotox 100µM
COCCN(C)C[C@@H]1CN(C(=O)c2ccc(=O)n(C)c2)C[C@@H]1CO	none
O=C(Nc1ccc2c(c1)CN(Cc1ccccc1F)C(=O)CO2)c1ccc(Cl)cc1	HEK cytotox 40µM, 3T3 cytotox inconclusive, FLuc inh inconclusive
CCC(C)NC(=O)CNC(=O)c1ccc(-c2cccc(C(F)(F)F)c2)cc1 (stereo not given)	HEK cytotox 35.5µM (no result: FLuc inh, hNpr1 antagonist)
CCCC(=O)Nc1cc(C2CC2)nn1C	none (no result: FLuc inh, hNpr1 antagonist)
COc1ccc(C(=O)NC2CCCN(c3ccc4nnc(-c5ccccc5)n4n3)C2)cc1 (stereo not given)	HEK cytotox 22.4µM, 3T3 cytotox inconclusive (no result: FLuc inh, hNpr1 antagonist)
Cc1noc2c(-c3cccc(O)c3)cc(-c3cccs3)nc12	HEK cytotox 70.8µM, 3T3 cytotox 39.8µM
COc1cc(=O)n2c(c1C(=O)Nc1ccc(Br)cc1)CCCC2	none
Cc1ccccc1Cc1c(C)nc2c(C(=O)N3CCC(Cc4nncn4CC4CC4)CC3)cnn2c1C	none
COc1cccc(-c2ncc3c(n2)OCCN(c2cccc(C(F)(F)F)c2)C3=O)c1	HEK cytotox inconclusive, 3T3 cytotox inconclusive, FLuc inh 2µM
Cc1nn2c(c1-c1ccccc1N1CCCC1)N(C(=O)C1CCOCC1)CCC2	HEK cytotox 100µM, 3T3 cytotox inconclusive
FC(F)(F)c1ccccc1-c1cc(-c2cccnc2)c2cncn2c1	HEK cytotox 63µM, 3T3 cytotox 45µM
COc1ccc(-c2cccc(C(=O)N3CCN(C(=O)Cc4ccccc4)CC3)c2)nn1	none (no result: FLuc inh, hNpr1 antagonist)
CNc1nccc(N2CCC(CC(=O)NCc3ccccn3)CC2)n1	HEK cytotox inconclusive
O=C(c1ccc2c(c1)OCO2)N1CCCC1c1nnc2n1CCNC2 (stereo not given)	none (no result: FLuc inh, hNpr1 antagonist)
Cc1occc1C(=O)N1C[C@@H](C(=O)O)C[C@H](C(=O)NCc2ccccn2)C1	none
COc1ccccc1C(=O)N1CC(Oc2ccc(F)cc2C)C1	HEK cytotox 71µM, 3T3 cytotox inconclusive
CNC(=O)c1cc(C)nc2onc(C3CCN([S+](=O)([O-])c4c(C)noc4C)CC3)c12	none (no result: FLuc inh, hNpr1 antagonist)
COc1ccc(Nc2ccnc(N3CCN(C(=O)Nc4ccc(Cl)cc4)CC3)n2)cc1	HEK cytotox inconclusive (no result: FLuc inh, hNpr1 antagonist)
CN(C)C[C@@H]1CN(C2CCOCC2)C[C@H]1NC(=O)c1ccc(F)c(Cl)c1	HEK cytotox 79.4µM, 3T3 cytotox inconclusive
CN1C[C@@H](NC(=O)c2ccc3ccccc3c2)C[C@H]1c1nc(-c2ccc3c(c2)OCO3)no1	HEK cytotox inconclusive
O=C1NC(=NC2CCCCC2)C2(CCN(CC3CCCCC3)C2)N1c1cc(F)cc(F)c1 (stereo not given)	HEK cytotox 31.6µM, 3T3 cytotox 31.6µM (no result: FLuc inh, hNpr1 antagonist)
O=C(NCc1cccc(Cl)c1)c1ccc2nnc(-c3cccc(C(F)(F)F)c3)n2c1	HEK cytotox inconclusive, 3T3 cytotox 32µM (no result: FLuc inh, hNpr1 antagonist)
O=C1NC2(CCN(CC3CC3)CC2)COc2ccccc21	HEK cytotox inconclusive, 3T3 cytotox inconclusive
O=C(NCc1ccc(F)cc1F)C1CCCCN1Cc1ccc(-c2ccsc2)cc1 (stereo not given)	HEK cytotox 28.2µM, 3T3 cytotox inconclusive (no result: FLuc inh, hNpr1 antagonist)
COCCNC(=O)[C@@H]1CCC[C@@H](NCc2nccs2)CN(C)C(=O)C1	none
O=[S+]1([O-])NCC2(CCCN(Cc3ccc(F)cc3)C2)Oc2ncccc21 (stereo not given)	none (no result: FLuc inh, hNpr1 antagonist)
CC1(C(=O)NCc2ccccc2)CCCCC(=O)N1 (stereo not given)	none
Cc1ccc(C(=O)Nc2ccc3c(N4CCCCC4)ncnc3c2)cc1F	HEK cytotox inconclusive, 3T3 cytotox inconclusive
Cc1ccc(-c2cn3cc(C(=O)NCC4CC4)nc3s2)cc1	none (no result: FLuc inh, hNpr1 antagonist)
O=C(NC1CCCC1)NC1CCCN(c2ccc3nnc(-c4ccccc4)n3n2)C1 (stereo not given)	none (no result: FLuc inh, hNpr1 antagonist)
COc1ccc(CNC2CN(C(=O)OC(C)(C)C)C2)cc1	none (no result: FLuc inh, hNpr1 antagonist)
COc1cccc(C(=O)Nc2ccc3c(c2)CN(Cc2cccc(OC)c2OC)C(=O)C(C)O3)c1 (stereo not given)	HEK cytotox 28µM, 3T3 cytotox 35µM
COc1ccc(-c2cc(N3CCCC(NC(=O)Cc4ccc(OC)c(OC)c4)C3)n[nH]2)cc1 (stereo not given)	HEK cytotox 35.5µM, 3T3 cytotox inconclusive, FLuc inh inconclusive, hNpr1 antagonist inconclusive
Cc1ccc(C(=O)N2CCc3onc(-c4cccc5ccccc45)c3C2)cc1	HEK cytotox 40µM, 3T3 cytotox inconclusive
COc1cccc(CN2CCc3c(cc(C(=O)NCc4ccccn4)n3C)C2)c1	HEK cytotox inconclusive, 3T3 cytotox inconclusive
CCn1ccc(C(=O)NC2CCCN(c3cc(-c4ccc(OC)cc4)[nH]n3)C2)n1 (stereo not given)	HEK cytotox inconclusive, FLuc inh 28µM
O=C(c1cccs1)N1CCCN(c2cc(-c3ccc(Cl)cc3)[nH]n2)CC1	HEK cytotox 44.7µM, 3T3 cytotox inconclusive, FLuc inh inconclusive, hNpr1 antagonist inconclusive
O=C1NC(C(=O)N2CCN(Cc3ccccc3)CC2)CN1Cc1ccccc1 (stereo not given)	none
Cc1ccc(C(=O)N(CC(C)C)CC2CN(C(=O)c3ccc(Cl)c(Cl)c3)CCO2)cc1 (stereo not given)	HEK cytotox 45µM, 3T3 cytotox inconclusive
Fc1ccc(-c2ccc3ncc(Nc4ccccn4)n3n2)cc1	HEK cytotox 89.1µM, 3T3 cytotox inconclusive
COc1ccc(-c2cccc(C(=O)N3CCC(NC(=O)Nc4ccc(Cl)cc4)CC3)c2)nn1	HEK cytotox 44.7µM, 3T3 cytotox 25.1µM (no result: FLuc inh, hNpr1 antagonist)
COCCOC1CN(C2CCN(Cc3ccccc3)CC2)C12CCCCC2 (stereo not given)	3T3 cytotox inconclusive
CC(=O)N1Cc2ccccc2CC2(CCCN(C)C2)C1 (stereo not given)	none (no result: FLuc inh, hNpr1 antagonist)
COc1ccc(-c2noc([C@@H]3C[C@H](NC(=O)COCC(=O)O)CN3C)n2)cc1	FLuc inh 63µM
O=C(Cn1cccc1-c1nc(-c2ccccc2)no1)Nc1cc(F)ccc1Cl	none
Cn1ncc2c(C(=O)Nc3ccccc3Cl)cc(-c3ccc(Cl)cc3Cl)nc21	none (no result: FLuc inh, hNpr1 antagonist)
COc1cccc(CN2CCc3c(cc(C(=O)Nc4ccccc4)n3C)C2)c1	HEK cytotox 45µM, 3T3 cytotox inconclusive, FLuc inh 16µM
COCCCNC(=O)c1ccc2nc(-c3ccncc3)oc2c1	none (no result: FLuc inh, hNpr1 antagonist)
O=c1[nH]c(C2CCCN([S+](=O)([O-])c3cccc(C(F)(F)F)c3)C2)nn1-c1cccc(Cl)c1 (stereo not given)	none
O=C(CCc1ccc(CC2CCN(Cc3c[nH]c4ccccc34)CC2)cc1)N1CCCC1	HEK cytotox 35µM, 3T3 cytotox 32µM (no result: FLuc inh, hNpr1 antagonist)

From PubChem
